In all, about 2,200 compounds went through this assay and about 530 (24%) were called active.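 Rule for the calls: active = inhibition above a set limit at one or more concentrations of the dose series; inactive = inhibition under that limit at every dose.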 A selection follows. Measured potencies and affinities stand elsewhere.

This experiment can be described thus: S. Typhimurium nonspecific reporter signal inhibition – Salmonella Typhimurium, GFP fluorescence, counter-screen for PhoP regulon inhibitor project, dose response (AID 2401).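 Note: S. typhimurium with Mg-insensitive nmpC-GFP reporter grown at 10 µM Mg2+; drop in reporter fluorescence reflects general culture growth inhibition.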 The following applies: 4 h; series mostly up to 150 µM. In general terms: A counterscreen serves to expose hits that act by an unwanted route or on another target.
For `O=C(NCC(=O)N(c1cccnc1)C(C(=O)NCc1ccco1)c1ccccc1)c1ccco1` (centres undefined), the compound was classed as inactive. The entry for `COc1ccc(N2C(=O)[C@@H]3[C@H](C2=O)[C@H]2c4ccccc4C=CN2[C@@H]3C(=O)Nc2ccccc2)cc1` is “inactive”; for `CCCc1cc(C(=O)Cc2ccc(C(=O)OCC)o2)c(O)cc1O` it is “inactive”. The entry for `CCOc1ccccc1NS(=O)(=O)c1ccc(Br)s1` is “inactive”; for `O=C(Oc1ccc(N(Cc2cccs2)C2=NS(=O)(=O)c3ccccc32)cc1)c1ccc(Cl)cc1` it is “inactive”.

`COc1ccc2c(c1)CC/C(=C\Nc1ccc3c(c1)OCO3)C2=O`: the result was inactive.

On to `CCN(CC)CCNC(=O)c1cn(CC)c2cc(N3CCN(C(=O)c4ccco4)CC3)c(F)cc2c1=O`, for which the compound was called inactive. In the case of `CN(C)CCNC(=O)c1ccc(COCC(F)(F)F)cc1`, the compound was classed as inactive. The entry for `COC(=O)COc1ccc(S(=O)(=O)Nc2ccccc2SC)cc1` is “inactive”; for `Cc1cc(CNC(=O)Nc2ccc3c(c2)OCO3)nn1C` it is “inactive”.

`O=C(NCc1cn2ccsc2n1)Nc1ccc(Cl)cc1`: the outcome was inactive. The entry for `Oc1ccc(Nc2nc(-c3cccs3)cs2)cc1` is “inactive”; for `CC(C)c1ccc(NC(=O)N(CCc2nc3ccccc3[nH]2)C2CCCC2)cc1` it is “inactive”. The entry for `O=C1C2C3c4ccccc4C(c4ccccc43)C2C(=O)N1c1cccc2cccnc12` (centres undefined) is “inactive”; for `Brc1ccc2cccnc2c1` it is “inactive”.

On to `C/C(=N/Nc1nc(-c2ccccc2)cc(-c2ccc(F)cc2)n1)c1cccc(N)c1`, for which the compound was classed as inactive.

Turning to `CC(=O)Nc1c(C#N)c(C(C)(C)C)cn1C`, the result was inactive. The same measure for `CCOc1cc(C2C(C(=O)OC)=C(C)N=C3SCCC(=O)N32)ccc1OC(C)=O` (centres undefined): “inactive”. Turning to `O=C(NCc1ccc2c(c1)OCO2)c1ccc(-n2cnnn2)cc1`, the compound was classed as inactive.

In the case of `CCCN1C(=O)SC(CC(=O)Nc2ccc(Br)cc2)C1=O` (centres undefined), the compound was called inactive. Consider `CCn1c(C)cc(=S)c2ccccc21`, for which the outcome was inactive. The entry for `O=C(NCCCN1CCCC1=O)c1ccc(Cl)c(NS(=O)(=O)c2ccc(F)cc2)c1` is “inactive”. The entry for `CC1CCCCN1Cc1cnc(Cl)s1` (centres undefined) is “inactive”; for `Oc1ccc(Br)cc1-c1ccn[nH]1` it is “inactive”.

With `Cc1ccc(N(CC(=O)Nc2cccc(C)c2)S(=O)(=O)c2cccc3nonc23)cc1`, the call was inactive. The same measure for `Cc1ncc(C23CC4CC(CC(C4)C2)C3)[nH]1`: “inactive”; for `O=C1C2=C(NC(=S)NC2c2ccc(Cl)cc2)NC(c2ccc(Cl)cc2)N1c1ccc(Cl)cc1` (centres undefined): “inactive”; for `Cc1ccc(C=Nc2ccccc2C(N)=O)cc1`: “inactive”.

Regarding `CC(C)CCn1c(SCC(=O)N2CC(=O)Nc3ccccc32)nc2scc(-c3cccs3)c2c1=O`, the outcome was inactive.

On to `c1coc(CNc2ncnc3ccccc23)c1`, for which the call was inactive.

As for `C=CCNc1ncnc2ccc(Br)cc12`, the result was inactive.

Regarding `CCOC(=O)N1CCN(S(=O)(=O)c2ccc(C(=O)NNc3nc4cc(C)cc(C)c4s3)cc2)CC1`, the call was inactive.

In the case of `c1ccc(CN2CCN(c3nc(-c4ccccc4)nc(-n4ccnc4)n3)CC2)cc1`, the outcome was inactive.

`CCCOC(=O)Oc1ccc2c(=O)c(Oc3cc(C)cc(C)c3)coc2c1`: the result was inactive. The same measure for `Cc1ccccc1NC(=S)NC1CCN(Cc2ccccc2)CC1`: “inactive”. As for `OC1(c2ccc3ccccc3c2)CCN(Cc2ccccc2)C1` (centres undefined), the compound was called inactive. Regarding `O=C1c2cccc(OCC(=O)N3N=C(c4cccs4)CC3c3ccc(F)cc3)c2CCN1Cc1cccnc1` (centres undefined), the compound was classed as inactive. Turning to `COc1ccc(O)c(/C=c2/sc3nc4cc(C)c(C)cc4n3c2=O)c1`, the compound was classed as inactive. The same measure for `Cc1ccc2c(CN3CCC(C)CC3)cc(=O)oc2c1`: “inactive”; for `O=C(Cn1cnc2ccccc2c1=O)NCc1ccco1`: “inactive”; for `CCn1nc(C(=O)OC(C(=O)c2c[nH]c3ccccc23)c2ccccc2)c2ccccc2c1=O` (centres undefined): “inactive”.

On to `Cc1ccc(C)c(C(=O)NCc2ccncc2)c1`, for which the compound was classed as inactive.

As for `CCOC(=O)c1ccc(N2CCN(c3ccc(F)cc3)CC2)c(NC(=O)Nc2cccc(OC)c2)c1`, the compound was called inactive. The same measure for `CCN(CC)CCN(Cc1cc2cc3c(cc2[nH]c1=O)OCCO3)C(=O)NC1CCCCC1`: “inactive”; for `N#Cc1c(-c2ccccc2)ccn(Cc2cccc(Cl)c2)c1=O`: “inactive”; for `CSc1nnc(NC(=O)CCc2ccccc2)s1`: “inactive”. The same measure for `O=C(CSc1nc(Nc2ccccc2)nc(N2CCOCC2)n1)Nc1ccc([N+](=O)[O-])cc1`: “inactive”; for `O=C(Nc1cc(C(F)(F)F)ccc1Cl)C(NCc1ccccc1)c1ccccc1` (centres undefined): “inactive”; for `O=C(NNc1nc(-c2ccccc2)cs1)c1ccccc1`: “inactive”. The entry for `O=C(NC1CCCC1)c1ccc(Cl)s1` is “inactive”.

In the case of `COc1ccc(C2=Nc3cccc4cccc(c34)N2)cc1`, the outcome was inactive. The entry for `CCN(CC)S(=O)(=O)c1ccc(C(=O)N2CCN=C2SCc2cccnc2)cc1` is “inactive”. Take `Cc1cc(C)n2c(SCC(=O)NCc3ccco3)nnc2n1`: the result was inactive. The same measure for `Cc1ccc2nc(-c3ccc(Br)o3)oc(=O)c2c1`: “inactive”; for `NC1=NC(=Nc2ccc(Br)cc2)c2ccccc21`: “inactive”. Consider `Cn1cnnc1SCC(=O)Nc1cccc(C(=O)O)c1`, for which the result was inactive. The entry for `COc1ccc2nc(-c3ccccc3)cc(OC)c2c1` is “inactive”; for `Nc1c(C(=O)Nc2ccc(F)cc2)sc2nc(-c3ccco3)ccc12` it is “inactive”; for `Cc1cccc(-n2c(N)cc(=O)[nH]c2=S)c1` it is “inactive”. The same measure for `COc1ccc(OCCSc2nnc(-c3ccc(OC)cc3)n2N)cc1`: “inactive”; for `CCOC(=O)N1CCN(S(=O)(=O)c2ccc(C(=O)NNc3nc4c(C)cc(C)cc4s3)cc2)CC1`: “inactive”. The same measure for `c1ccc2c(c1)CCN(c1ncnc3c1[nH]c1ccccc13)C2`: “inactive”; for `O=C(C(=O)N1CCc2ccccc2C1)N1CCc2ccccc2C1`: “inactive”; for `O=C(Nc1ccc(S(=O)(=O)N2CCCC2)cc1)c1ccc(CN2CCc3ccccc3C2)cc1`: “inactive”. `Oc1ccc(NCc2ccccc2OCc2ccccc2F)cc1`: the result was inactive.

For the compound `NC(=O)N1OCC2COc3ccc4ccccc4c3C21` (centres undefined), the outcome was inactive. The entry for `Cc1ccc(NC(=O)COC(=O)C2(c3ccc(Cl)cc3)CCCC2)cc1` is “inactive”; for `COc1ccc(/C=C(\NC(=O)/C=C/c2ccco2)C(=O)NCCc2nc3ccccc3[nH]2)cc1` it is “inactive”. Consider `C=CCOc1ccccc1CNCCCN1CCOCC1`, for which the compound was classed as inactive.

Turning to `FC(F)(F)C1=CC(c2ccc(Br)cc2)=NCCN1`, the compound was classed as inactive. With `CCCCC(=O)NCCNC(=O)c1cc(OCC(F)(F)F)ccc1OCC(F)(F)F`, the outcome was inactive. As for `CCOc1ccc2c(c1)nc(SCC(=O)c1ccc(Br)s1)n2C`, the compound was called inactive.

Regarding `Cc1ccc(-c2csc(=S)n2CC(=O)OCC(=O)NCc2ccco2)cc1`, the result was inactive.

Consider `CCc1nc(SCC(=O)N2CCCc3ccccc32)c2oc3ccccc3c2n1`, for which the compound was called inactive. The entry for `Cc1ccc2c(c1)[nH]c1c(N3CCN(Cc4ccccc4)CC3)ncnc12` is “inactive”. Consider `O=C(CN1CCN(Cc2ccccc2)CC1)c1c[nH]c2ccccc12`, for which the outcome was inactive. Regarding `O=C(CCCOc1ccccc1)N1CCCc2ccccc21`, the compound was classed as inactive.

As for `C/C(Nc1ccc(F)cc1)=C(/C#N)C(N)=O`, the call was inactive.

For the compound `CN(C)c1ccc(/C=N/c2cc(-c3ccccc3)nn2-c2ccccc2)cc1`, the compound was called inactive. The entry for `CCC(CC)C(=O)NCCc1ccc(OC)cc1` is “inactive”; for `CCOc1c(Br)cc(CNCc2cccs2)cc1OC` it is “inactive”; for `S=C(NCc1ccncc1)Nc1ccc(Cl)c(Cl)c1` it is “inactive”. The same measure for `O=C(NC(NC(=S)Nc1ccc(Cl)c(Cl)c1)C(Cl)(Cl)Cl)c1ccco1` (centres undefined): “inactive”. The entry for `Cc1ccsc1/C=N/NC(=O)Cn1cnc2ccccc21` is “inactive”; for `Cc1cc(NC(=O)c2ccccc2-c2ccccc2)ccc1Br` it is “inactive”. With `CC1=CC2=NC(=O)/C(=C\c3cc(C)n(-c4ccc(F)cc4)c3C)C(=N)N2O1`, the outcome was inactive. The same measure for `CC(=O)NCCOc1c(C)cc(S(N)(=O)=O)cc1C`: “inactive”; for `O=C(NCCc1ccc(Cl)cc1)/C(=C/c1cccnc1)NC(=O)c1ccccc1`: “inactive”; for `Cc1ccc(S(=O)(=O)N2CCC(C(N)=O)CC2)c(C)c1C`: “inactive”. The entry for `Cc1nc([N+](=O)[O-])c(Br)n1CC(=O)c1ccccc1` is “inactive”.

As for `CC(=O)Nc1ccc(-n2nnnc2SCC(=O)Nc2cccc(NC(=O)c3ccco3)c2)cc1`, the compound was called inactive. The same measure for `COc1ccc(C(=O)Nc2cc(C)ccc2NC(=O)COc2ccccc2)cc1`: “inactive”. The same measure for `C=CCn1c(SCC(=O)Nc2nnc(CC)s2)nnc1-c1cccnc1`: “inactive”; for `Cc1ccc(C(=O)NCC(=O)NCC(=O)OCC(=O)c2ccc([N+](=O)[O-])cc2)cc1`: “inactive”.

For `CCc1ccccc1NC(=O)c1nnn(CC(=O)Nc2cccc(C)c2C)c1N`, the call was inactive. Consider `CC1CC(C)CN(CCCSc2ccccc2)C1` (centres undefined), for which the outcome was inactive. The same measure for `COc1cccc(NC(=O)CNC(=O)c2cccs2)c1`: “inactive”; for `COCC(=O)N(Cc1ccco1)c1nnc(C2CCOC2)s1` (centres undefined): “inactive”; for `Cc1ccc(C(C)C)cc1C(=O)CC1(O)C(=O)N(C)c2ccccc21` (centres undefined): “inactive”. As for `COC(=O)CSc1nc(SCc2ccccc2Cl)nc2c1CCCC2`, the outcome was inactive.

In the case of `CCOC(=O)c1[nH]c2ccccc2c1NC(=O)C(C)(C)C`, the compound was classed as inactive. The entry for `COc1ccc2nc(Nc3nc4cc5c(cc4s3)OCCO5)sc2c1` is “inactive”; for `NNc1nc2c(-c3cccc(C(F)(F)F)c3)nnn2c2ccccc12` it is “inactive”. The same measure for `COc1ccc2oc(=O)cc(C)c2c1`: “inactive”. The same measure for `COc1cccc(C(=O)Oc2c(CN3CCOCC3)cc(Cl)c3cccnc23)c1`: “inactive”; for `COc1ccccc1N1CCN(C(CNS(=O)(=O)c2ccccc2)c2cccnc2)CC1` (centres undefined): “inactive”. `c1coc(CNc2c3c(nc4ncnn24)CCCC3)c1`: the compound was classed as inactive. In the case of `O=C(NNc1nc(-c2ccccc2)cs1)c1ccco1`, the call was inactive. With `COCCNS(=O)(=O)c1cccn1-c1ncc(C(F)(F)F)cc1Cl`, the outcome was inactive. The same measure for `CC(=O)c1c(C)n([O-])c2cc(F)c(F)cc2[n+]1=O`: “inactive”; for `CCOC(=O)CN(C)Cc1c[nH]c2ccccc12`: “inactive”; for `O=c1c2cc(Br)ccc2nc(-c2ccccc2)n1O`: “inactive”. The same measure for `N#Cc1c(-c2ccco2)cc(-c2ccc(F)cc2)nc1N`: “inactive”; for `O=C1N2CCCc3cccc(c32)C12Nc1ccccc1S2` (centres undefined): “inactive”.

For the origin of these results see PubChem BioAssay AID2401 (Southern Research Specialized Biocontainment Screening …, 2010).
